# Pf Dd2 growth = Plasmodium falciparum Dd2 growth inhibition | P. falciparum Dd2 growth, SYBR Green, 72 h | Potency, µM (series often up to 28.9 µM), actives largely listed as inhibitors | 4.3% of 120,000 active; active = well fitted inhibition curve with a large enough effect; note: nearly all actives have a fitted effect of over 65% in size
#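 Readout: SYBR Green fluorescence, 485 nm excitation, 535 nm emission, after ~16 h lysis at 37C. Before that, Dd2-infected red cells (2.5% hematocrit) grew 72 h with compound, 29 uM top final concentration.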
# A number is an active result; - = inactive; [ ] = another dose, or the depositor's remark. Many of the other results were omitted from the sample, so hits are more common in it than they were.
SMILES,Pf Dd2 growth
Cc1noc(-c2cn(C3CCN(C(=O)c4cccc(Br)c4)CC3)nn2)n1,-
COc1ccc(-c2nc3c(c(=O)[nH]2)CCN(C(=O)Nc2cc(F)cc(F)c2)C3)cc1,-
Cc1cc2nc3n(c(=O)c2n1CC(=O)Nc1ccccc1)CCCCC3,-
O=C(CC1=C2CCCCC2NC1=O)NCCc1c[nH]c2ccccc12 (stereo not drawn),-
CC(=O)c1cccc(NC(=O)CCCSc2nc(-c3ccco3)cc(C(F)(F)F)n2)c1,-
CC(=O)Nc1ccc(CN2CCc3nc(C4CC4)nc(-c4ccc(O)cc4)c3CC2)cc1,-
Cn1cnc(S(=O)(=O)N2CCCC(C(=O)Nc3ccc(F)cc3F)CCNC(=O)CC2)c1 (stereo not drawn),-
O=C(NC1CCCCC1)N[C@H]1[C@H](O)[C@@H](N2CCN(c3ccccc3)CC2)[C@@H]2OC[C@H]1O2,-
O=C(N[C@@H]1CN(C(=O)c2cccc3[nH]ccc23)CC[C@@H]1CO)C1CC1,-
O=C(NCc1ccc(C(F)(F)F)cc1)C1CN(c2cccc(Cl)c2)C(=O)N1 (stereo not drawn),-
Cc1cc(CNC(=O)c2cc(-c3ccco3)nc3c(Cl)cccc23)no1,8.9µM
CC1CCCN(CCCNC(=O)c2cc3c(Cl)nc4ccccc4c3s2)C1 (stereo not drawn),4.47µM
C[C@]1(CO)[C@H]2Cc3sc(NC(=O)c4ccc(F)cc4)nc3[C@@H](CC(=O)O)[C@]2(C)CC[C@H]1O,-
Cc1ccc(-c2cccc(CN3CC4CCC(C3)N4c3ccc(C(F)(F)F)cc3)c2)c(C)c1,-
CCOC(=O)c1cc(-c2ccccc2)n(CCC(=O)Nc2ccc(Cl)c(C(F)(F)F)c2)c1C,2.8µM
O=C(NCCc1ccncc1)C1CN(C(=O)c2cccc(Cl)c2)CC12CCOCC2 (stereo not drawn),-
Cc1ccc(Cl)cc1N1CCN(C(=O)CCc2nnc3n(C)c(=O)c4ccccc4n23)CC1,-
CN(C)c1ccc(CNC(=O)c2ccc3nc(Cc4ccccc4)oc3c2)cc1,-
COc1cccc([S+](=O)([O-])N2CCn3ncc(C(=O)Nc4ccc(Cl)cc4Cl)c3C2)c1,-
COc1ccccc1NC(=O)NC[C@H]1O[C@H](Cc2cc(-c3cccc(O)c3)on2)CC[C@@H]1O,-
CCOc1ccccc1C1NC(=O)N(CC(=O)Nc2cccc(F)c2)C2=C1C(=O)OC2 (stereo not drawn),-
C[S+](=O)([O-])N1CC2(CCN(Cc3ccc(Cl)cc3)CC2)Cc2ccccc21,-
CC(C)Oc1cccc(-c2nnc(CCC(=O)N3CCC(Cc4ccccc4)CC3)c(=O)[nH]2)c1,-
Cc1noc([C@@H]2CC(F)(F)CN2C(=O)c2cocn2)n1,-
COc1ccc(C2C=C(c3cccc(OC)c3)Nc3c(C(=O)Nc4ccccc4)cnn32)cc1 (stereo not drawn),13µM
SMILES,Pf Dd2 growth
CCOCCCN1C(=O)c2[nH]nc(-c3ccccc3O)c2C1c1ccc(CC)cc1 (stereo not drawn),11.2µM
CCn1ncc(N2CCCC(CC(=O)NCc3ccc(F)cc3)C2)cc1=O (stereo not drawn),-
Cc1noc([C@H]2CCN(C(=O)Cc3c[nH]c4ccccc34)C[C@H]2NC(=O)C2CC2)n1,-
CN1C(=O)C2(CCN(Cc3ccccc3)C2)c2ccccc21 (stereo not drawn),-
CCn1nc(C)c(C(=O)NC(C)c2cnc(-c3ccncc3)nc2C)c1C (stereo not drawn),-
COc1ccc(Cl)cc1NC(=O)N1CCC(CN2CCCCCC2)CC1,-
COc1ccccc1NC(=O)Nc1cccc(-c2nnc3n2CCCC3)c1,-
O=C(c1cccc(C(F)(F)F)c1)N1CC2CC(C1)[C@H]1CCCC(=O)N1C2 (stereo partly drawn),-
O=C(NC[C@H]1O[C@@H](CO)[C@@H](O)[C@H]1N1CCN(c2ccccn2)CC1)Nc1ccc(F)cc1F,-
Fc1ccc(-c2noc(-c3nnn4c3COC(c3ccc(Cl)cc3)C4)n2)cc1F (stereo not drawn),-
CN1c2cc(C(=O)Nc3ccc4c(c3)OCCO4)ccc2C(=O)N2CCCC21 (stereo not drawn),-
c1ccc(Nc2c(-c3ccccc3)nc3ncccn23)cc1,-
COc1cccc(C(=O)NC[C@@H]2CC[C@H]3C[C@@H]2C3(C)C)c1,11µM
CS(=O)(=O)N1CCN(C(=O)N2CCOCC2)[C@@H](C(=O)N[C@@H](CC2CCCCC2)C(N)=O)C1,-
COc1ccc(-c2nc(-c3ccccc3)nc3c2CN(C(=O)c2ccccc2C)CC3)cc1,10µM
Cn1nc(C2CCN(C(=O)CC3CCCC3)CC2)c2c1CCOC2,-[5.79 µM]
COc1ccccc1CCC(=O)Nc1ccc(-c2nnc3n2CCCC3)cc1,-
OCc1cc2n(n1)CCCN(Cc1cccc(OCc3ccccn3)c1)C2,-
O=C1NC(=NC2CCCCC2)C2(CCN(Cc3ccccc3)C2)N1c1cc(F)cc(F)c1 (stereo not drawn),1.78µM
CCc1noc(-c2cccn3c(CNC(=O)C(C)c4ccccc4)nnc23)n1 (stereo not drawn),-
CCOC(=O)c1ccc(NC(=O)Cc2noc3ccc(C)cc23)cc1,-
CC(C)(C)CN[C@@H]1CO[C@H](CNC(=O)c2ccccc2)[C@H]1O,-
CCOC(=O)c1cnn(-c2ccc(OC)cc2)c1C1CCN(C(=O)OC(C)(C)C)CC1,7.94µM
CCCn1c(C)cnc1CCNC(=O)CCC1CCCC1,2.5µM
